Parameters in all cases: scale not given: direction of the effect not stated beside the values
Test [1] deals with Protein translocase subunit SecA (Escherichia coli (strain K12)) (UniProt P10408). Description: Assay to Identify E. coli SecA ATPase Inhibitors. It counts as functional. The note with it: 30 µM.
The target in test [2] is T1, Ubiquitin-activating enzyme e1, putative (Leishmania donovani (strain BPK282A1)) (UniProt E9BSI1).
T1 sequence (whole entry): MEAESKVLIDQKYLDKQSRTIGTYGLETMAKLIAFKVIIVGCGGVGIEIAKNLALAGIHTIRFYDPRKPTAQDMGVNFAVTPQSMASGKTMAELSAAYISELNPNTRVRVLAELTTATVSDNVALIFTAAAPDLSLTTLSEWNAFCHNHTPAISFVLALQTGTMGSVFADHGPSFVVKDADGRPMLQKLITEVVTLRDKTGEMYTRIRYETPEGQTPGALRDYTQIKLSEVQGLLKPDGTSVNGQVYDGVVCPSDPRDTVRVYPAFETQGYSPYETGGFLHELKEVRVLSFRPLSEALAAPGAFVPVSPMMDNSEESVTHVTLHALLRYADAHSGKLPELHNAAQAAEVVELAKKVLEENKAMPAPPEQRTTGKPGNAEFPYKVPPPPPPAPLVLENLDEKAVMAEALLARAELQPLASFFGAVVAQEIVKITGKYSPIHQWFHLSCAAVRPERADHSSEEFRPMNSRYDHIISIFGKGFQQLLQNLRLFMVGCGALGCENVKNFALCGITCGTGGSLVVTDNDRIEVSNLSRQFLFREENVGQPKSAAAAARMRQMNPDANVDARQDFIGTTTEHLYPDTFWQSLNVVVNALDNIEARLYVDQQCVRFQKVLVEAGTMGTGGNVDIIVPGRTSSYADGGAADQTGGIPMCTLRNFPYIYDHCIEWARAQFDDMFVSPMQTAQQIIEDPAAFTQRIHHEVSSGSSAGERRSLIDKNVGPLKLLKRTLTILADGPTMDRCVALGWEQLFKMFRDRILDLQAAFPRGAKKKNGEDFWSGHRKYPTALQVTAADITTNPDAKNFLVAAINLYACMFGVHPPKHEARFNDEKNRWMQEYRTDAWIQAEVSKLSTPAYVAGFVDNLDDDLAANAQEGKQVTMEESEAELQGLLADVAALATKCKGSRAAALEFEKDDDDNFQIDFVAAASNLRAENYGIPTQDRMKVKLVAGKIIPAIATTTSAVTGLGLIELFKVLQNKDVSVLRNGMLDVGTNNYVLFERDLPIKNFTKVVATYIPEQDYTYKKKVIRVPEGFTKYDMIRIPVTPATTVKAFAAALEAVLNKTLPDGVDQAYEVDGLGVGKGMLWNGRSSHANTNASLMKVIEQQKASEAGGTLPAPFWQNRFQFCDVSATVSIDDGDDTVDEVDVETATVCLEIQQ
The test can be described thus: Leishmania donovani Ubiquitin Activating Enzyme (LdE1). The format is functional. The note with it: 30 µM.

For test [3], the target named is Sialic acid-binding Ig-like lectin 9 (Homo sapiens) (UniProt Q9Y336). The test can be described thus: Hs-Siglec9 ALPHAscreen SOP 20170721. The note with it: 10 µM.
A further test has as its system Trypanosoma cruzi. The test can be described thus: Trypanosoma cruzi phosphomannomutase and mannose-1-phosphate guanylyltransferase assay. The note with it: 10 µM. It counts as functional.
Test [4] deals with T2, Arginase-2, mitochondrial (Homo sapiens) (UniProt P78540).
T2 sequence (whole entry): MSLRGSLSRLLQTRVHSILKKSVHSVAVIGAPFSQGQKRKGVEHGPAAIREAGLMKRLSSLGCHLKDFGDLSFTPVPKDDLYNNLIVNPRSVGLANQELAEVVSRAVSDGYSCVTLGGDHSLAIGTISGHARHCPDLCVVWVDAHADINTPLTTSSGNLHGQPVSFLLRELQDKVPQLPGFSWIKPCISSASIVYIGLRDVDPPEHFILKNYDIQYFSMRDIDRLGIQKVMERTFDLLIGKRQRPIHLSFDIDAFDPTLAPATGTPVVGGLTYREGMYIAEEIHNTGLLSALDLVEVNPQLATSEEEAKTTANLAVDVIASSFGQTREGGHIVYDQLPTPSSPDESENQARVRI
Description: in vitro enzyme assay to detect the production of urea directly proportional to the activity of Arginase II. Further: in the data most compounds retested in dose-response had high values. The format is functional. The note with it: 33.3 µM.

In test [5] the target is T3, Proteasome subunit beta (Trypanosoma cruzi) (UniProt O96673).
T3 sequence (whole entry): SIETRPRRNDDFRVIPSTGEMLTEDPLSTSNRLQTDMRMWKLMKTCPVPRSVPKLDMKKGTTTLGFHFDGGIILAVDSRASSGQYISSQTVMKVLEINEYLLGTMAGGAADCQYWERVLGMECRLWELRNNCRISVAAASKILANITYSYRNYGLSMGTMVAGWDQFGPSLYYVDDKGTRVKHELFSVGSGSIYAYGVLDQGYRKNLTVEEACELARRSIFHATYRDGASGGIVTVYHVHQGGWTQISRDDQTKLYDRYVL
Description: Trypanosoma cruzi proteasome chymotrypsin-like activity (TcProtChymo) assay. Further: in the data most compounds retested in dose-response had high values. The format is functional. The note with it: 9.37 µM.

The next test is filed under the species Homo sapiens. The test can be described thus: To identify inhibition of the IFN signalling (Jak-Stat) pathway via expression of an eGFP reporter gene under the control of an IFN-stimulated response element (ISRE) containing MxA promoter. It counts as functional. The conditions noted are these: 30 µM. Background: In a reporter assay the amount or activity of a reporter protein is the signal.

Test [6] deals with T4, Tyrosyl-tRNA synthetase, putative (Trypanosoma cruzi (strain CL Brener)) (UniProt Q4DSP6).
T4 sequence (whole entry): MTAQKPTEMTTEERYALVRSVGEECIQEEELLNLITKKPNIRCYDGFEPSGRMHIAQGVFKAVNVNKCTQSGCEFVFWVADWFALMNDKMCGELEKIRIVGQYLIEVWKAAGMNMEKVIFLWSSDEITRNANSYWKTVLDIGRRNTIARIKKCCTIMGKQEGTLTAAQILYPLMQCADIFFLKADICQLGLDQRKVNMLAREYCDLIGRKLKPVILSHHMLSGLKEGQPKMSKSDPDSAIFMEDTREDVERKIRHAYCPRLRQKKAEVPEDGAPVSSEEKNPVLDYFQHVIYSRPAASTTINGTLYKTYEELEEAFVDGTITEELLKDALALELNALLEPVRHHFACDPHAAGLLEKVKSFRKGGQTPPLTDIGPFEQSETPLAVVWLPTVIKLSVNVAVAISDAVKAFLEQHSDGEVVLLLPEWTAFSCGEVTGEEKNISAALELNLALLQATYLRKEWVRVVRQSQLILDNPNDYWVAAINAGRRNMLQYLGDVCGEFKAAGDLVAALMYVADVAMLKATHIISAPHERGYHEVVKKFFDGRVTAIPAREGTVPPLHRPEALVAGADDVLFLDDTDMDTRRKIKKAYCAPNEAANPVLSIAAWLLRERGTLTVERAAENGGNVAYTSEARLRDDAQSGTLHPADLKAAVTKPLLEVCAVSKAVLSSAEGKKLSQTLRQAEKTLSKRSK
The test can be described thus: Trypanosoma cruzi tyrosyl tRNA synthetase (TcYRS) _High Tyrosine SOP. Further: in the data most compounds retested in dose-response had high values. The format is functional. The conditions noted are these: 30 µM.

Test [7] addresses T4, Tyrosyl-tRNA synthetase, putative (Trypanosoma cruzi (strain CL Brener)). The test can be described thus: Trypanosoma cruzi tyrosyl tRNA synthetase (TcYRS) SOP. The conditions noted are these: 30 µM. The format is functional.
Test [8] deals with Chromo domain-containing protein 1 (Saccharomyces cerevisiae (strain ATCC 204508 / S288c) (Baker's yeast)) (UniProt P32657). Description: ScCHD-1 Enzyme Inhibition Assay. Further: in the data most compounds retested in dose-response had high values. It counts as functional. The note with it: 30 µM.

For some assays here: Entries with a potency or affinity are not part of this list.

Protein translocase subunit SecA (Escherichia coli (strain K12)), sequence (P10408 whole entry): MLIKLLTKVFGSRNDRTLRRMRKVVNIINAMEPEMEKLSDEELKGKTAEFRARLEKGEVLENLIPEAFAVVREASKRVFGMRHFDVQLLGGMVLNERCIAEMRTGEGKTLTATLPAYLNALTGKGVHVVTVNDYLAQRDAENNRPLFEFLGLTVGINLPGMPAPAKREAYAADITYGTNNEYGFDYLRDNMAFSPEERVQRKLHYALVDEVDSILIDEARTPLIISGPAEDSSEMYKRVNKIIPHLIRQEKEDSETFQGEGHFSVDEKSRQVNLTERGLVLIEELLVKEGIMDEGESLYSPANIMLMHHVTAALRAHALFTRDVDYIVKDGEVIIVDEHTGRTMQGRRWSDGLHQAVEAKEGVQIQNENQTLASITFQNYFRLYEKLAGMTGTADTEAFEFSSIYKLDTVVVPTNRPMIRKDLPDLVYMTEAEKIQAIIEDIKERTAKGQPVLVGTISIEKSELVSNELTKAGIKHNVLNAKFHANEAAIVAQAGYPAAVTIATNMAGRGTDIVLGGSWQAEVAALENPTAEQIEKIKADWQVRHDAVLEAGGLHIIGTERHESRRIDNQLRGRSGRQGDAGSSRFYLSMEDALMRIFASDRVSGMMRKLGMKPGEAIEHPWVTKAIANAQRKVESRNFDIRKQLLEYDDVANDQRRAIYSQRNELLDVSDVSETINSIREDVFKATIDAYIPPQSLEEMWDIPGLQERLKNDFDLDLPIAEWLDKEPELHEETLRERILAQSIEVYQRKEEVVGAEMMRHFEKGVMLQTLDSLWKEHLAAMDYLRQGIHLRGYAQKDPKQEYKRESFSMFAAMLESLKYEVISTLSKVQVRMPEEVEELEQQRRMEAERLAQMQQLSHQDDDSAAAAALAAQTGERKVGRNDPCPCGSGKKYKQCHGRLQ
Sialic acid-binding Ig-like lectin 9 (Homo sapiens), sequence (Q9Y336 whole entry): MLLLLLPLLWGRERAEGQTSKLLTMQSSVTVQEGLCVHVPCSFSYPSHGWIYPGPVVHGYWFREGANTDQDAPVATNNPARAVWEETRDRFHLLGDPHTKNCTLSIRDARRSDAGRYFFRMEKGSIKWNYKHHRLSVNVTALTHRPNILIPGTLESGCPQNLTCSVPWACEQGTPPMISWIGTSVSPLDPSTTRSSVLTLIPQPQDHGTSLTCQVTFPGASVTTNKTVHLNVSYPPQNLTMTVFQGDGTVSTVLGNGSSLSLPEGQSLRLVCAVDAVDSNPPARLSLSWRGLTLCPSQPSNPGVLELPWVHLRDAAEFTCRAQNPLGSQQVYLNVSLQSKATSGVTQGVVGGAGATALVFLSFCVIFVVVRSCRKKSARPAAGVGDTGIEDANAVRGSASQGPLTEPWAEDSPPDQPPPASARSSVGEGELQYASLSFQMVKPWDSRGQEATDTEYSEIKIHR
Chromo domain-containing protein 1 (Saccharomyces cerevisiae (strain ATCC 204508 / S288c) (Baker's yeast)), sequence (P32657 whole entry, the tested form may be a part): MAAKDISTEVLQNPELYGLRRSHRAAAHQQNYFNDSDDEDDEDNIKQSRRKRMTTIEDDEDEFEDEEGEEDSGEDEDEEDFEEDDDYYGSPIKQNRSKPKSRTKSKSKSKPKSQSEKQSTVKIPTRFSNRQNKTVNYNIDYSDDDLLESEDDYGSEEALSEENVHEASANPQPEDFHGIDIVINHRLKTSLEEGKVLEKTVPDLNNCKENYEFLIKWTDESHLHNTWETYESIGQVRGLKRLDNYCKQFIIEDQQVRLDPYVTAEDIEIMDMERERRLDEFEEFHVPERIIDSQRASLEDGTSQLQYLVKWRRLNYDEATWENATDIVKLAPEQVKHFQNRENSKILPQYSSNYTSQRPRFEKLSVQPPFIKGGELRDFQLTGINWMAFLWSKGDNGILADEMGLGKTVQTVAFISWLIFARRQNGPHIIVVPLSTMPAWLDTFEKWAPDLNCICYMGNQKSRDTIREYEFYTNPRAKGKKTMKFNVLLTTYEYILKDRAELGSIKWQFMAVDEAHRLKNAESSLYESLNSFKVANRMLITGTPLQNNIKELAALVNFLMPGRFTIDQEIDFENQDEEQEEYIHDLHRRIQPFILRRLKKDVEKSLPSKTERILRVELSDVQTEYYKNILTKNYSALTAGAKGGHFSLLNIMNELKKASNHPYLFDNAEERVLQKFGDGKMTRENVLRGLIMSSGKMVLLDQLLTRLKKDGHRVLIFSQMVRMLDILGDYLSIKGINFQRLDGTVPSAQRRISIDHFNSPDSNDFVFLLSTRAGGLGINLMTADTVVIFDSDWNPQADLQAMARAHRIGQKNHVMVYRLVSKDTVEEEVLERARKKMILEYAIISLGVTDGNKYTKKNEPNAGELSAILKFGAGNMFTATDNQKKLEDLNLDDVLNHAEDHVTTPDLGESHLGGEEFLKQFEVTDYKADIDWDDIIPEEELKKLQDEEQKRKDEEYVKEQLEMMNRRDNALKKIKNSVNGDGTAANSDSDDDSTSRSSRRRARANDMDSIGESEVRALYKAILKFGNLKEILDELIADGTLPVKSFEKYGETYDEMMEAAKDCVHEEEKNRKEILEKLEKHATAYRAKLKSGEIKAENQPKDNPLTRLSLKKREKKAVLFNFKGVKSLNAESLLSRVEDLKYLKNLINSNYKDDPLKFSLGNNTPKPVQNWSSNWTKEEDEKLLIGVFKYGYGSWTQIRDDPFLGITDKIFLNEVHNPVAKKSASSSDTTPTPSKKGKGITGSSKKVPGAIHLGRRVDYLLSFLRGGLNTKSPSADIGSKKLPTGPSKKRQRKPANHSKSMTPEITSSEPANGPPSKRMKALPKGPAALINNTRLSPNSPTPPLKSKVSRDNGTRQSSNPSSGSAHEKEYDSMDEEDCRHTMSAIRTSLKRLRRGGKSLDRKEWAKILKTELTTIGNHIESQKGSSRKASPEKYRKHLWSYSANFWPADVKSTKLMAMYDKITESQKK

As for `c1ccc(OCc2nnc3n2CCN(CC2CCOCC2)C3)nc1`, the Percent Effect in test [1] was -2.49%; in test [2], 1.3%; in test [3], -1.26%; with Trypanosoma cruzi, -1.07%; in [4], -2.43%; in test [5] it was -0.0883%. Moreover, the Percent Effect in the test filed under Homo sapiens is -3.47%; in test [6], 0.526%; in test [7], -89.7%; in [8] it was -2.56%.

In the case of `Cc1nc(CN2CCN(Cc3nccn3C)CC2)no1`, the Percent Effect in [1] was -4.99%; in test [2], 8%; in [3], -1.66%; in the test with Trypanosoma cruzi, 3.21%; in test [4], -1.77%; in test [5], 4.16%. Moreover, the Percent Effect is 11.1% in the test listed under Homo sapiens, 5.79% in test [6], 15.4% in test [7] and -11.3% in test [8].

Regarding `COc1ccc(C(=O)N2C[C@@H](CN3CCOCC3)[C@@H](CO)C2)c(C)c1`, the Percent Effect is -3.12% in test [1]; 0% in [2]; 14.3% in test [3]; 7.47% in the test on Trypanosoma cruzi; 6.64% in test [4]; 1.71% in [5]. The Percent Effect in the test filed under Homo sapiens was -27.6%; in test [6] it was 1.6%; in [7] it was 9.76%; in test [8] it was -1.95%.

As to `Cc1ccc(C(=O)N2CCN(CCc3cccs3)CC2)c(=O)[nH]1`, the Percent Effect is -2.8% in test [1]; 2.56% in test [2]; -0.768% in test [3]; -1.6% with Trypanosoma cruzi; 8.61% in [4]; -2.65% in [5]. For the same molecule, the Percent Effect is 24.3% in the test listed under Homo sapiens, 3.35% in test [6], 10.8% in [7] and -2.19% in [8].

In the case of `COc1ncccc1C(=O)N1CCn2c(COCC3CC3)cnc2C1C` (stereo not given), the Percent Effect in [1] was -3.37%; in test [2] it was 3.9%; in [3] it was -3.01%; in the test on Trypanosoma cruzi, 1.07%; in test [4], -1.62%; in test [5], 8.21%. Also, the Percent Effect in the test listed under Homo sapiens was -16%; in test [6], 4.74%; in [7] it was 7.69%; in test [8], 1.11%.

Consider `CCCS(=O)(=O)N1CCN(c2ccnc(N3CCCC3)n2)CC1`, for which the Percent Effect in test [1] was -0.256%; in test [2], 0%; in test [3] it was 12.4%; in the test on Trypanosoma cruzi, 6.89%; in [4], 8.04%; in test [5], 6.85%. Moreover, the Percent Effect in the test filed under Homo sapiens is -21.8%; in test [6] it was 2.66%; in [7], 4.88%; in test [8], -3%.

For `Cn1cnc2c1CCN(Cc1ccc(C(=O)N3CCCC3)cc1)C2`, the Percent Effect was -2.26% in [1]; 15.4% in [2]; -9.12% in test [3]; 1.97% in the test with Trypanosoma cruzi; 4.51% in test [4]; 11% in test [5]. The Percent Effect in the test listed under Homo sapiens is 9.66%; in test [6], 3.35%; in [7], 20.5%; in [8] it was -0.499%.

As to `Fc1ccc(-c2n[nH]cc2-c2ccnc(NCCN3CCCC3)n2)cc1`, the Percent Effect in [1] was -1.15%; in test [2], 8%; in test [3] it was -4.6%; in the test with Trypanosoma cruzi, -8.23%; in test [4], -7.98%; in [5] it was 15.3%. Moreover, the Percent Effect in the test listed under Homo sapiens is 5.44%; in [6], -5.79%; in [7] it was 0%; in test [8], -21.2%.

With `CCN(CC1CCOC1)C(=O)Nc1ccc(N2CCCC2)nc1` (stereo not given), the Percent Effect in test [1] is -6.5%; in test [2], 12.8%; in [3], -1.33%; in the test with Trypanosoma cruzi it was 5.35%; in test [4], 2.87%; in [5] it was 14.2%. Moreover, the Percent Effect in the test listed under Homo sapiens is 10.2%; in [6] it was 7.18%; in test [7] it was 18.1%; in [8], -10.3%.

On to `Cc1cccc(C(=O)N2CCC(Cc3cnc4[nH]ccc4c3)CC2)n1`, for which the Percent Effect in test [1] is -4.68%; in [2] it was 12%; in test [3] it was -0.292%; in the test with Trypanosoma cruzi, -3.35%; in test [4], 4.42%; in [5] it was 9.2%. Besides, the Percent Effect in the test filed under Homo sapiens is 2.32%; in test [6] it was 3.17%; in test [7], 7.5%; in test [8], -24.1%.

Consider `Cc1ccc(CN2CCCn3c(nc(Cn4cncn4)cc3=O)C2)s1`, for which the Percent Effect in [1] is -8.68%; in [2] it was 11.7%; in test [3], -3.78%; with Trypanosoma cruzi, 2.43%; in test [4] it was -1.22%; in [5], 7.5%. Further, the Percent Effect in the test filed under Homo sapiens is -3.95%; in test [6] it was 4.74%; in test [7], 12.8%; in test [8], -1.68%.

The record behind these values is ChEMBL document CHEMBL3988442, “University of Dundee, Small-Polar-MMV Screening Library” (2021).
